# Screens from PubChem.
# POLI inh = blocks human DNA polymerase iota activity; Q9UNA4; Pol iota fluorescent replication assay, 10 min; Potency, µM (doses to about 115 µM), without a hit: at the highest dose activity, negative = inhibition, hits mostly inhibitors; actives 1% (n = 390,000)
#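 Fluorescent replication assay read twice, at 0 min and 10 min after adding 50 nM (final) substrate. Enzyme (10 nM) and compounds were first incubated 15 min at room temperature; enzyme-free buffer wells were negative controls.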
# Pol eta inh-1 = inhibitors of human DNA polymerase eta; recombinant Pol eta, fluorescent DNA replication assay; Potency, µM (top dose mostly 114 µM), inactives show top-dose activity change, negative = inhibition, most hits filed as inhibitors; actives 1.2% (n = 390,000); AID 588591; note: % is set by controls: 0 for no effect and ±100 for the full control effect
#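 Pol eta (10 nM) was preincubated with compounds for 15 min at room temperature, after which fluorescent replication substrate (50 nM final) was added to start the reaction. Fluorescence was read kinetically at 0 and 10 min.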
# FEN1 inhibitor = blocks human flap endonuclease 1. Potency, µM (highest dose often 114 µM), inactives show at the highest dose activity change, negative = inhibition, actives largely listed as inhibitors. Recombinant FEN1 flap cleavage, fluorescence, 15 min. actives 0.35% (n = 390,000); note: % is set by controls: 0 for no effect and ±100 for the full control effect; nearly all actives have a fitted effect of over 65% in size
#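 Recombinant FEN1 (10 nM) was preincubated with pin-transferred compounds for 15 min at room temperature, then flap DNA substrate (50 nM final) was added. Plates were read at 0 and 15 min, and normalized concentration–response data were fitted to a four-parameter Hill equation.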
# TDP1 block = TDP1 (human) enzyme inhibition | Potency, µM (top dose mostly 130 µM), for inactives: at the highest dose activity change, negative = inhibition, hits mostly inhibitors | actives 0.28% (n = 350,000) | recombinant TDP1, AlphaScreen DNA substrate cleavage | Q9NUW8; note: % is set by controls: 0 for no effect and ±100 for the full control effect; nearly all actives have a fitted effect of over 40% in size
#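 E. coli-derived human Tdp1, 1 nM final. Cpd preinc 15 min RT; substrate 15 nM final, 5 min RT; AS bead mix 10 ug/ml final, 10 min RT. Signal loss = tyrosine-FITC cleavage. No-enzyme wells = max signal.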
# Pol beta inh = blocks human DNA polymerase beta activity; P06746; Pol beta primer extension/strand displacement, fluorescence kinetic; Potency, µM (highest dose often 114 µM), without a hit: top-dose activity change, negative = inhibition, most hits filed as inhibitors; actives 1.3% (n = 340,000); AID 485314; note: % is set by controls: 0 for no effect and ±100 for the full control effect
#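 Human Pol beta at 10 nM; strand-displacement substrate 50 nM final. Compound exposure 15 min at room temperature before start, reaction 10 min at room temperature.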
# Pol kappa inh-1 = blocks human DNA polymerase kappa activity; purified Pol kappa, fluorescent DNA synthesis assay, 10 min; AID 588579; Potency, µM (doses to about 107 µM), for the others: top-dose activity, negative = inhibition, most hits filed as inhibitors; Q9UBT6; actives 0.53% (n = 400,000); note: % is set by controls: 0 for no effect and ±100 for the full control effect
# Target sequence (Q9UBT6 whole entry, looked up): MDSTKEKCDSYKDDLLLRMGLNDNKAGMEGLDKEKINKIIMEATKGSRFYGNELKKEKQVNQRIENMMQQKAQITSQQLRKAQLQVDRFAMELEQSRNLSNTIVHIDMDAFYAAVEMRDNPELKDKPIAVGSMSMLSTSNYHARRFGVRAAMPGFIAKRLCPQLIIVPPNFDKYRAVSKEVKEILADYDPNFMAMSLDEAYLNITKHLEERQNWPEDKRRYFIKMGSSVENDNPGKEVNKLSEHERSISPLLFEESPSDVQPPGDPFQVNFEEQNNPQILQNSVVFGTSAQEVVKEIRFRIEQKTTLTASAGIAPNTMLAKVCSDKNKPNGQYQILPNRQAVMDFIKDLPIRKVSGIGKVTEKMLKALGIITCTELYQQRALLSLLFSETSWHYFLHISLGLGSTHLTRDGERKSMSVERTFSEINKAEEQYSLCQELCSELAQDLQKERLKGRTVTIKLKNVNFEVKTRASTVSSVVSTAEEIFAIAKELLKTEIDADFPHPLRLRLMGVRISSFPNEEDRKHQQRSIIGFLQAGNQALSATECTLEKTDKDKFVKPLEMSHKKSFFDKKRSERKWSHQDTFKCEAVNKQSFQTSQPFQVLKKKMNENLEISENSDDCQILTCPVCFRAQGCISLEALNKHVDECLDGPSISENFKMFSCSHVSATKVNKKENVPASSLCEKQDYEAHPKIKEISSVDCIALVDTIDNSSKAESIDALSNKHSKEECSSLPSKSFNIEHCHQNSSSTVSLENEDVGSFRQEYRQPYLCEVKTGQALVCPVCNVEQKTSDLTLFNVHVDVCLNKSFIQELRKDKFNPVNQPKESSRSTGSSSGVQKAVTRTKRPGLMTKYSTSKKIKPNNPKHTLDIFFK
#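 Activity was followed as the change in fluorescence between reads at 0 and 10 min after starting the reaction with 50 nM substrate. Beforehand, 10 nM polymerase had been preincubated with compound for 15 min at room temperature.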
# PGK validate = TbPGK inhibition, hit validation | Potency, µM (doses to about 57.5 µM), for inactives: at the highest dose activity change, negative = inhibition, usual class: inhibitors | AID 686980 | shares compounds with Pol kappa inh-1 | TbPGK coupled GAPDH assay, Kinase-Glo luminescence | actives 79% (n = 500); note: % is set by controls: 0 for no effect and ±100 for the full control effect; nearly all actives have a fitted effect of over 65% in size
# POLI cherry-pick = Inhibitors of human DNA polymerase iota, confirmation. shares compounds with Pol kappa inh-1. AID 720496. Potency, µM, usual class: inhibitors. Pol iota primer extension, TAMRA/BHQ fluorescence. actives 77% (n = 1,500)
# Pol kappa inh-2 = Pol kappa (human) inhibition, cherry-pick confirmation | shares compounds with Pol eta inh-1 | purified Pol-kappa, fluorescent strand-displacement substrate | Potency, µM, actives largely listed as inhibitors | actives 76% (n = 920) | AID 720501
# Pol eta inh-2 = confirmation of human DNA polymerase eta inhibitors; shares compounds with Pol eta inh-1; Pol eta primer extension, TAMRA/BHQ fluorescence, 10 min; actives 64% (n = 2,600); Potency, µM, usual class: inhibitors
# * = called active by the depositor; ? = inconclusive; . = not tested or not shown; [ ] = another dose, or the depositor's remark. Most compounds without a hit are left out; they make up all but 2.4% or so of the library. Calls come from the whole dose curve; as a rule, active = well fitted curve in the direction sought with a large enough effect; inconclusive = small, poorly fitted or top-dose-only effect, or another doubt; inactive = no such curve, though single readings can be large; an effect the other way counts as inactive or inconclusive. Potency is the fitted concentration of half-maximal effect.
SMILES,POLI inh,Pol eta inh-1,FEN1 inhibitor,TDP1 block,Pol beta inh,Pol kappa inh-1,POLI cherry-pick,Pol eta inh-2,others
C/C(=C\C=C(C#N)C#N)c1cc(C#N)c(N)o1,?,?,56.2µM*,8.4%,8.91µM*,?,?,42.6*,
COc1cc(-c2ccc(Nc3ccccc3C(=O)O)c(OC)c2)ccc1Nc1ccccc1C(=O)O,7.94µM*,10µM*,?,.,?,31.6µM*,67*,30.1*,Pol kappa inh-2=18.9*
COc1ccc(C(=O)CC(=O)c2ccc(F)cc2)cc1,28.9%,-18.2%,17.4%,.,.,-6.4%,.,.,
CCCN1CNc2c(c(=O)[nH]c(=S)n2CCc2cccc(OC)c2OC)C1,-1.9%,.,15.8%,-8.5%,.,1.2%,.,.,
Cc1ccccc1C[C@H](C(=O)O)N1C(=O)c2ccc(C(=O)O)cc2C1=O,.,.,.,9.1%,.,.,.,.,
O=c1cc(N2CCNCC2)nc2sc(-c3ccncc3)nn12,.,.,.,.,.,.,26.7*,75.7*,
Cc1cc(C(=O)NNC(=O)/C=C/c2ccco2)c(C)o1,3.16µM*,2.24µM*,?,-8.2%,.,22.4µM*,?,16.9*,PGK validate=16.3µM*
O=C(Nc1nnc(S(=O)(=O)N2CCCc3ccccc32)s1)c1ccc(Cl)cc1,17.0%,?,0.5%,2.6%,12.0%,3.4%,.,.,Pol kappa inh-2=?
O=c1c(O)c(-c2ccc(O)c(O)c2)oc2cc(O)ccc12,2.51µM*,1.58µM*,?,-8.3%,.,2.82µM*,6.7*,7.57*,Pol kappa inh-2=8.44*
C/C(N)=C(/C#N)C(=O)CSc1nc2ccccc2c(=O)n1Cc1ccc(F)cc1,11.2µM*,20µM*,?,.,7.94µM*,79.4µM*,42.3*,47.8*,Pol kappa inh-2=37.7*
CCCSc1nnc(NC(=O)CSc2sc3c(O)cc(=O)[nH]c3c2C#N)s1,8.91µM*,3.16µM*,35.5µM*,0.2%,20µM*,20µM*,67*,30.1*,Pol kappa inh-2=10.6*
C=CCC(O)(CC=C)C(C)N (stereo not given),16.3%,5.0%,-2.2%,0.0%,-27.0%,-3.2%,.,.,
O=C1CCCC(O)=C1N=Nc1cccc(C(=O)O)c1,14.1µM*,10µM*,?,?,10µM*,50.1µM*,33.6*,26.9*,
CSc1ccc(CCNC(=O)C(C)n2nc(C)c3sc4ccccc4c3c2=O)cc1 (stereo not given),-10.0%,.,?,2.9%,13.5%,-20.8%,.,.,
COc1ccc(OCC(=O)OCc2cc(=O)n3cc(C)sc3n2)cc1,5.6%,-6.8%,14.6%,3.2%,-18.5%,-6.3%,.,.,
COc1ccc(/C=C2\C(=O)NC(=O)c3ccccc32)cc1OC,31.6µM*,20µM*,-8.5%,.,.,-18.1%,84.4*,30.1*,
Cc1ccc(-n2c(=O)c3c(C)c(C)sc3n(Cc3ccc(F)cc3Cl)c2=O)cc1C,-10.4%,-5.4%,9.2%,0.0%,-1.5%,-5.0%,.,.,
O=c1[nH]c(=O)c2nc3c4ccccc4c4ccccc4c3nc2[nH]1,86.9%,28.2µM*,?,.,?,-25.0%,18.9*,.,Pol kappa inh-2=9.47*
O=C(NC1CC1)C1CCN(S(=O)(=O)c2cc([N+](=O)[O-])ccc2Cl)CC1,10µM*,12.6µM*,?,?,.,50.1µM*,29.9*,?,Pol kappa inh-2=18.9*
C/C(N)=C(/C#N)C(=O)CSc1nc2ccccc2c(=O)n1Cc1ccc(C)cc1,?,-10.9%,-21.4%,-1.2%,5.5%,-24.8%,.,.,
CNc1ccc(/C=C/c2ccnc3ccccc23)cc1,22.1%,.,-35.2%,.,.,5.5%,.,.,
CCOC(=O)CN1C(=O)S/C(=C\c2ccc(-c3ccc(C(=O)O)c(Cl)c3)o2)C1=O,20µM*,10µM*,?,8.91µM*,?,39.8µM*,?,30.1*,Pol kappa inh-2=16.8*
O=C(O)c1ccc(NC2=C/C(=N/S(=O)(=O)c3cccs3)c3ccccc3C2=O)cc1,.,8.91µM*,.,.,.,.,29.9*,21.3*,
CCc1ccc(/C=C2\C(=N)N3N=C(CC(=O)N4CCCCC4)SC3=NC2=O)cc1,?,-7.4%,0.8%,6.1%,-7.8%,?,.,.,
CN(C)c1ncc(C2=C(Cl)C(=O)C(N3CCCC3)=C(Cl)C2=O)s1,7.94µM*,20µM*,50.1µM*,.,.,28.2µM*,37.7*,33.8*,
SMILES,POLI inh,Pol eta inh-1,FEN1 inhibitor,TDP1 block,Pol beta inh,Pol kappa inh-1,POLI cherry-pick,Pol eta inh-2,others
CCOc1ccc(NC(=O)CCS(=O)(=O)c2ccc(Br)cc2)cc1,-12.5%,17.8µM*,-14.5%,-9.5%,28.2µM*,7.8%,.,75.7*,PGK validate=?
O=C1Nc2ccccc2/C1=N\N=C\c1ccc(O)c(O)c1,2.24µM*,3.16µM*,12.6µM*,2.6%,4.47µM*,5.62µM*,?,16.9*,
O=C(CCC(=O)c1cccs1)NCCc1ccc(F)cc1,15.4%,0.7%,8.1%,1.3%,.,-7.9%,.,.,
Cc1cccc(C(=O)NCc2nnc(SCC(=O)NC3CCCC3)n2C)c1,16.9%,-7.8%,3.6%,.,28.3%,9.5%,.,.,
Cn1c(SCC(=O)Nc2nncs2)nnc1C1CC1,?,22.4µM*,-24.0%,8.91µM*,6.31µM*,?,37.7*,30.1*,
COCCCN1C(=O)C2C(C(=O)Nc3cccc(Cl)c3)C3C=CC2(O3)C1C(=O)NC1CCCCC1 (stereo not given),140.9%,-14.6%,-5.1%,2.7%,41.6%,-0.5%,.,.,
CN(C)c1ccc(C(=O)NCc2ccc3c(c2)CCN3C(=O)c2ccccc2)cc1,3.0%,-13.3%,4.1%,6.4%,13.9%,-13.9%[60.1 µM],.,.,
O=C(c1ccccc1)N1CCCCC1CCN1CCCCC1 (stereo not given),7.2%,-11.5%,-3.3%,0.0%,59.5%,-12.4%,.,.,
COc1ccc(/C=C/C(=O)OCC(=O)Nc2ncc(Cl)cc2Cl)cc1,-21.7%,?,-8.1%,-2.6%,.,-7.9%,.,.,
CC(C)(C)n1ncc2c(=O)n(Cc3cccc(-c4cccs4)c3)cnc21,-44.4%,.,-47.0%,.,.,-11.0%,.,.,
